# According to PubChem BioAssay AID504408 (Broad Institute, 2011):
# Among all 300,000 compounds or so, about 5,200 (1.7%) were called active. The sample holds actives, similar compounds and a random draw of the others, so the mix is not that of the screen. Unmarked numbers belong to inactive results.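 The calls were made as follows: active = mean replicate activation of at least 50% with a set share of replicates each reaching 50%; inconclusive = only one of those two conditions met; inactive = mean below 50% and too few replicates reaching it.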
# Assay: HSF-1 response element luciferase induction – NIH3T3-HGL cells, MG132 stress, luminescence, single point, primary screen (AID 504408);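 also: 0% = median of the neutral control wells and 100% = twice that signal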
# Settings: NIH3T3-HGL HSF-1 luciferase reporter, MG132, 8 h; at 9 µM; stronger effect = higher value; 100% = twice DMSO control signal
row,Compound,activation
1,COc1ccc(Cl)cc1NC(=O)CCN1CCOCC1,-5.06%
2,Cc1cc(C)c(C#N)c(SCc2[nH]nc3c2C(c2ccccc2)C(C#N)=C(N)O3)n1 (stereo not drawn),64% (active)
3,CC(C)C(=O)Nc1cccc(NC(=O)c2ccc([N+](=O)[O-])cc2Cl)c1,32.5%
4,COc1ccc(OC)c(S(=O)(=O)N2CCCC(C(=O)N3CCC(C(N)=O)CC3)C2)c1 (stereo not drawn),-0.348%
5,CCOC(=O)c1cccc(NC(=O)CCOc2ccccc2)c1,9.76%
6,CCNc1nc(-c2cc3ccccc3o2)cs1,25.2%
7,O=C(NCc1ccco1)c1sc2cccc(F)c2c1Cl,27.8%
8,CCCn1c(C)cc(/C=C(\C#N)C(=O)OCC(=O)N(C)c2c(N)n(Cc3ccccc3)c(=O)[nH]c2=O)c1C,-4.32%
9,Cc1ccc(S(=O)(=O)N(C)C)cc1NC(=O)COC(=O)C1COc2ccccc2O1 (stereo not drawn),-5.78%
10,Cc1nn(C)cc1C(=O)c1ccccc1,5.22%
11,O=C(CNC(=O)c1cccnc1)N/N=C/c1cccnc1,-3.13%
12,S=C1NC(c2ccccc2)=NCN1c1ccc(Br)cc1,55% (active)
13,COC(=O)C(C)Oc1ccc2c(c1)O/C(=C\c1cccc(Br)c1)C2=O (stereo not drawn),-3.63%
14,COc1ccc2[nH]c(=O)c(-c3noc(-c4ccc(F)cc4)n3)cc2c1,25.7%
15,Oc1ccc(CN2CCN(c3ncccn3)CC2)cc1,7.28%
16,COn1c(-c2ccc(Cl)cc2Cl)nc2ncccc21,22.3%
17,O=C(NCCCn1ccnc1)c1cc(-c2ccccc2)on1,52.5% (active)
18,O=C(Nc1ccccc1)c1ccco1,11.5%
19,Cc1ccc2nnn(Cc3cccc(C(C)(C)C)c3O)c2c1,59.9% (active)
20,CSCCC(NC(=O)COc1ccccc1)C(=O)OCCOc1ccc(F)cc1 (stereo not drawn),-8.89%
21,S=C(c1ccccc1)N1CCCC1,0.831%
22,COc1cc(/C=N/O)ccc1OCc1ccc([N+](=O)[O-])cc1,118% (active)
23,COc1cc2c(cc1OC)C(C)N(S(=O)(=O)c1cnc(Cl)c(Cl)c1)CC2 (stereo not drawn),227% (active)
24,COC(=O)c1c(C)oc2ccc(N(C(=O)Oc3ccccc3)S(=O)(=O)c3ccccc3)cc12,74.4% (active)

row,Compound,activation
1,O=C(Nc1ncccc1O)c1ccc(S(=O)(=O)N2CCCCCC2)cc1,3.69%
2,Cc1ccc(SCCC(=O)OCC(=O)Nc2ncc(Cl)cc2Cl)cc1,1.1%
3,Cc1ccc(S(=O)(=O)NCCC(=O)OCC(=O)N(C)c2ccccc2)cc1,2.24%
4,Cc1cccc(N2CC(C(=O)Nc3ccccc3N3CCCC3)CC2=O)c1C (stereo not drawn),-9.91%
5,CC(C)COc1ccc(C(=O)OCC(=O)NCCC2=CCCCC2)cc1,-2.4%
6,Cc1nn(-c2ccccc2)c(Cl)c1C(=O)Nc1ccccc1,-8.73%
7,Cc1ccc(-c2nn(-c3ccc(F)cc3)cc2C(=O)NCC(c2cccs2)N2CCOCC2)cc1 (stereo not drawn),-1.83%
8,O=C(COc1ccccc1)Nc1cc2c3c(c1)CC(=O)N3CCC2,5.75%
9,Cc1ccc(-c2nn(-c3ccccc3)cc2C(=O)NCCCN2CCCC2=O)cc1,-4.32%
10,CCOC(=O)c1cc(NC(=O)c2cccnc2)ccn1,-78.8%
11,CCN(C(=O)COC(=O)c1sccc1C)c1c(N)n(Cc2ccccc2)c(=O)[nH]c1=O,-3.51%
12,CC(=O)NC(Cc1c[nH]c2ccccc12)C(=O)O (stereo not drawn),56% (active)
13,CC(C)NC(=S)N1CCN(C(c2ccccc2)c2ccccc2)CC1,13.7%
14,COc1ccc(Cl)cc1C=CC=NNC(=O)c1ccncc1,5.04%
15,Cc1ccc(C(=O)N/N=C/c2cccc3ccccc23)cn1,15.6%
16,CC(Oc1ccc(Br)cc1)C(=O)NCC(c1ccco1)N1CCCCC1 (stereo not drawn),12.7%
17,COc1ccc(S(=O)(=O)NCC(c2ccco2)N2CCOCC2)cc1 (stereo not drawn),-18.5%
18,Cc1csc(NC(=O)CSc2nc(=O)n(CCCN(C)C)c3c2CCC3)n1,-4.76%
19,Nc1c(C(=O)Nc2ccc3c(c2)OCCO3)nnn1Cc1ccccc1,43.5%
20,COc1cccc(NC(=S)NC(=O)c2c(Cl)c(C)nn2C)c1,60.9% (active)
21,CSc1ccc(S(=O)(=O)NCC(=O)OCC(=O)NC2(C#N)CCCCC2)cc1[N+](=O)[O-],1.77%
22,CCOC(=O)C(C(=O)OCC)C(C#N)c1ccccc1 (stereo not drawn),14.7%
23,COc1ccc(C(=O)Nc2cccc(NC(=O)c3ccc(OC)cc3OC)n2)c(OC)c1,-34.1%
24,Cc1ccccc1NC(=O)C1CCCN(C(=O)NCc2ccccc2)C1 (stereo not drawn),66.9% (active)

row,Compound,activation
1,CC1(C)CC(N2CCN(C(c3ccccc3)c3ccccc3)CC2)=CC(=[N+]2CCCCC2)C1,59.1% (active)
2,COCCn1c(SCC(=O)Nc2cc(Cl)ccc2OC)nc2c(c1=O)SC(C)C2 (stereo not drawn),-0.138%
3,COc1ccc(CCNC(=O)C(=O)NCC2CCCN2S(=O)(=O)c2cccs2)cc1OC (stereo not drawn),-2.01%
4,CC(=O)c1c(C)oc2ccc(NS(=O)(=O)c3ccccc3)cc12,18.1%
5,FC(F)(F)c1ccc2c3n(nc2c1)CCN=C3c1ccc(Cl)cc1,-14.8%
6,Cc1noc(C)c1COc1ccccc1C(=O)N(C)CC(=O)Nc1cccc(F)c1,-1.32%
7,Cc1csc(NC(=S)Nc2cccc(Cl)c2)n1,58.4% (active)
8,CNC(=O)COC(=O)c1cc(-c2ccc(OC)cc2)nc2ccccc12,31.1%
9,Cc1ccc(NC(=O)CSc2nc(=O)n(CCN(C)C)c3c2CCCC3)c(C)c1,-10.7%
10,COc1ccc(C(=NN)c2ccc(OC)cc2)cc1,29.3%
11,CC(=O)c1c(C)[nH]c(C(=O)COC(=O)CCOc2ccc(C)cc2)c1C,-0.193%
12,COc1cccc(/C=C/c2ccc3ccccc3n2)c1OC(C)=O,-16.6%
13,CCN(CC(=O)Nc1ccc(C)c(S(=O)(=O)N(C)C)c1)Cc1ccccc1,3.82%
14,Nc1cccc(-c2cc(-c3ccccc3)nc(-c3cccc(N)c3)n2)c1,-6.32%
15,N=c1oc2ccccc2cc1C(=O)N/N=C/c1ccccc1,22.1%
16,C=CCn1c(SCc2ccc(C(=O)NCCO)cc2)nc2ccccc2c1=O,-5.63%
17,O=C1c2ccccc2NC(c2ccc(-c3cccc(Cl)c3)o2)N1O (stereo not drawn),76.4% (active)
18,CCOc1ccc(CC(=O)NCCS(=O)(=O)N2CCN(c3ccccc3)CC2)cc1,3.03%
19,Cc1sc2ncnc(N3CCC(C(=O)Nc4nc5ccc(Cl)cc5s4)CC3)c2c1C,8.18%
20,CSc1ccc(/C=N/NC(=O)c2cccc(Cl)c2)cc1,80.3% (active)
21,O=C(CCC(=O)OCc1ccc(Cl)cc1)Nc1ccccc1,10.6%
22,COc1ccc2sc(N(CCCN(C)C)C(=O)c3ccc(S(=O)(=O)N(C)C4CCCCC4)cc3)nc2c1,-14.5%
23,Cc1cc(NC(=O)CSC2=NS(=O)(=O)c3cc(Cl)ccc3N2)no1,1.14%
24,CN(C1CCS(=O)(=O)C1)S(=O)(=O)c1ccc2ccccc2c1 (stereo not drawn),-4.34%

row,Compound,activation
1,Cc1c(CNCCc2ccccc2)c(C(=O)O)c(C)n1-c1ccccc1,60.5% (active)
2,Cc1ccc(CSCC(=O)N(C)CC(=O)Nc2cccc(F)c2)cc1,4.88%
3,COc1cc(C2C(C(=O)c3cccs3)=C(O)C(=O)N2CCN2CCOCC2)ccc1OCCC(C)C (stereo not drawn),-4.43%
4,Cc1cc2nc(SCCN3CCOCC3)[nH]c2cc1C,53.2% (active)
5,COc1ccc(NS(=O)(=O)c2ccc(C)c(C(=O)N(C)Cc3ccc(OC)cc3OC)c2)cc1,-13.6%
6,Cc1nc2c(c(C)nn2-c2ccccc2)c(C)c1C,-8.62%
7,COC(=O)c1ccc(SCc2ccccc2)nc1,18.6%
8,CCOC(=O)c1c(Cc2ccc(Cl)cc2)c[nH]c1C,87.7% (active)
9,Cc1cccc(C)c1OCCN1CCOCC1,3.56%
10,COc1ccccc1-n1ccnc(SCC(=O)NC2CCCCC2)c1=O,-0.123%
11,COc1ccc(C(C(=O)NC(C)(C)C)N(C(=O)Cn2nnc3ccccc32)c2ccc(C(C)=O)cc2)cc1O (stereo not drawn),1.15%
12,CCCCn1c(N)c(N(CCOC)C(=O)c2sc3ccccc3c2Cl)c(=O)[nH]c1=O,1.82%
13,CN(CC(=O)Nc1cccc(F)c1)C(=O)C1=COCCO1,3.81%
14,Cc1ccnc(NC(=O)c2ccoc2C)c1,17.6%
15,COCCn1c(SCC(=O)N2CCCCCC2)nc2c(c1=O)SCC2,2.01%
16,COc1ccccc1NC(=O)COC(=O)c1ccccc1SCC(=O)N1CCCC1,-2.69%
17,O=C(Nc1ccccc1-c1nc2ccccc2[nH]c1=O)c1cccs1,-0.37%
18,Cc1ccc(N2CCN(c3ccc([N+](=O)[O-])cn3)CC2)c(C)c1,14%
19,COc1cc2ccccc2cc1C(=O)Nc1ccc(N2CCOCC2)cc1,4.47%
20,O=C(Nc1ccc(N2CCCCC2)cc1)c1cc(S(=O)(=O)N2CCOCC2)ccc1F,12.6%
21,COc1ccc(NC(=O)CN(C)C(=O)Cc2coc3cc(C)c(C)cc23)cc1,-0.425%
